Source: PubChem BioAssay
G9a block: qHTS Assay for Inhibitors of Histone Lysine Methyltransferase G9a | Potency, µM (top dose mostly 102 µM), actives largely listed as inhibitors | AID 504332, 2011 | 8.8% of 350,000 active | Histone-lysine N-methyltransferase EHMT2 (Homo sapiens), Q96KQ7 | G9a H3K9 monomethylation, AlphaScreen, 2 h; further: nearly all actives have a fitted effect of over 75% in size
Target sequence (Q96KQ7 913-1193 limits assumed): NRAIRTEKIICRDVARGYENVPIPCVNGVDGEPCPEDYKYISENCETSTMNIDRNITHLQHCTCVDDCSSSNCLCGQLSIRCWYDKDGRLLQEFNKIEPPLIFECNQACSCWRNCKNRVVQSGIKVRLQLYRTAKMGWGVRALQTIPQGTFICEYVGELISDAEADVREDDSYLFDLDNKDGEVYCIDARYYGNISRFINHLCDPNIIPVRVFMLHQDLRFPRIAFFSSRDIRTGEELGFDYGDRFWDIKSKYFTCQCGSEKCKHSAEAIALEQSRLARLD
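Compounds were preincubated with 20 nM G9a for 15 min, after which biotinylated H3K9 peptide (500 nM) and SAM (20 uM) started a 2 h room-temperature reaction. Monomethylated product was quantified by antibody-based AlphaScreen chemiluminescence.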
PI5P4K alpha inh: qHTS for Inhibitors of phosphatidylinositol 5-phosphate 4-kinase (PI5P4K). Phosphatidylinositol 5-phosphate 4-kinase type-2 alpha (Homo sapiens), P48426. PI5P4Kalpha enzyme, ADP-Glo luminescence, 60 min; hits give low values. max response, %. 1.2% of 330,000 active; active means max response of -50% or lower; inconclusive means between -30% and -50%; inactive means -30% or higher; further: value at the top dose of about 77 µM
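Luminescence from ADP-Glo served as readout of PI5P4Kalpha activity in a qHTS format. Reaction: enzyme, substrate, compound, ATP at 5 microM final, 60 min at RT.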
HP1b chromo inh: HTS for Inhibitors of HP1-beta Chromodomain Interactions with Methylated Histone Tails | Chromobox protein homolog 1 (Homo sapiens), P83916 | AlphaScreen HP1-beta / biotin-H3K9me3 peptide binding | Potency, µM (series often up to 114 µM), actives largely listed as inhibitors | 0.56% of 390,000 active | AID 540317, 2011; further: nearly all actives have a fitted effect of over 70% in size
Target sequence (P83916 whole entry, looked up): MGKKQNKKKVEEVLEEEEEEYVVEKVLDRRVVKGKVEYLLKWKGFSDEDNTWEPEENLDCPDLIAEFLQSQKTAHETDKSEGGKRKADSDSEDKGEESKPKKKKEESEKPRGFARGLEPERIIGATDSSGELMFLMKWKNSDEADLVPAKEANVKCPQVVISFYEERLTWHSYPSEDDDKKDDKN
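Compound inhibition of the preformed complex between 50 nM HP1-beta and 50 nM biotinylated H3K9me3 peptide was read by AlphaScreen. Buffer was PBS pH 7.4 with 0.01% Tween-20. Incubations ran 30 min at room temperature, with 10 ug/mL donor/acceptor beads.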
BAZ2B block: qHTS Assay for Inhibitors of BAZ2B; AID 504333, 2011; Potency, µM (top dose mostly 114 µM), actives largely listed as inhibitors; AlphaScreen BAZ2B-H3K14Ac peptide displacement; 4.4% of 360,000 active; Bromodomain adjacent to zinc finger domain protein 2B (Homo sapiens), Q9UIF8; further: nearly all actives have a fitted effect of over 60% in size
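Inhibition is scored as reduced AlphaScreen emission. The BAZ2B/b-H3(5-23)K14Ac complex (50 nM each) in PBS pH 7.4, 0.01% Tween-20 meets compound (up to 110 uM) for 30 min at RT before bead addition.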
PLK1 PBD inh: qHTS for Inhibitors of PLK1-PDB (polo-like kinase 1 - polo-box domain): Primary Screen; 2.8% of 360,000 active; Serine/threonine-protein kinase PLK1 (Homo sapiens), P53350; Plk1 PBD binding of FITC phosphopeptide, fluorescence polarization; Potency, µM, usual class: inhibitors; further: series mostly up to about 57 µM; nearly all actives have a fitted effect of over 65% in size
JMJD2A Tudor inh: qHTS Assay for Inhibitors of JMJD2A-Tudor Domain; 4.4% of 390,000 active; AlphaScreen JMJD2A-Tudor / H3K4me3 peptide binding; Lysine-specific demethylase 4A (Homo sapiens), O75164; Potency, µM (series often up to 114 µM), most hits filed as inhibitors; AID 504339, 2011; further: nearly all actives have a fitted effect of over 50% in size
Hits are given with their value; – = inactive; ? = inconclusive; · = no result given; [ ] = remark or other dose. This is a sample that favours compounds with a hit; in the whole collection about 12% have one here. Unless noted, the call rests on the fitted dose curve; in most records, active means well fitted curve in the direction sought with a large enough effect; inconclusive means small, poorly fitted or top-dose-only effect, or another doubt; inactive means no such curve, though single readings can be large; an effect the other way counts as inactive or inconclusive.

SMILES	G9a block	PI5P4K alpha inh	HP1b chromo inh	BAZ2B block	PLK1 PBD inh	JMJD2A Tudor inh
CCc1cccc(C)c1NS(=O)(=O)c1ccc2c(c1)NC(=O)C(C)C(=O)N2 (configuration not stated)	–	·	–	–	·	–
COCCNC(=O)C1(C)CCN(C(=O)COc2ccc(Cl)cc2Cl)C1 (configuration not stated)	·	–	·	·	–	·
CCOC(=O)C1=C(C)NC2=C(C(=O)c3ccccc32)C1c1ccc([N+](=O)[O-])o1 (configuration not stated)	·	–	50µM	11µM	–	22µM
Cc1c(-c2nc(-c3ccc4c(c3)OCO4)no2)nnn1-c1cccc(C(F)(F)F)c1	–	·	–	–	·	–
CCC(c1nnnn1Cc1ccccc1)N(Cc1ccccc1)Cc1cc2cc(C)ccc2[nH]c1=O (configuration not stated)	·	·	–	·	·	–
COc1cc(O)c(C(CCN2CCN(c3ccccc3)CC2)c2ccc3c(c2)OCO3)c(OC)c1 (configuration not stated)	?	–	–	10µM	–	17.8µM
CCOc1cccc(-c2nnc(SCC(=O)Nc3cc(OC)cc(OC)c3)n2N)c1	–	·	–	–	–	–
CCOC(=O)C1CCN(S(=O)(=O)c2ccc3c(c2)CCN3C(C)=O)CC1	–	–	–	–	–	–
CCOC(=O)CNC(=O)Nc1cc(C(=O)NCc2ccc(C(C)C)cc2)ccc1N1CCCC1	–	·	–	–	·	–
CC(C)c1ccc(C2/C(=C(\O)c3ccc4c(c3)OCCO4)C(=O)C(=O)N2CCN2CCOCC2)cc1 (configuration not stated)	?	–	–	–	–	–
COc1c(C)cc(Br)cc1C(=O)NC(=S)Nc1ccc(Cl)c(C(=O)O)c1	50µM	–	–	–	17µM	–
Cc1cccc(-c2nc(CC(=O)Nc3cccc(S(=O)(=O)NC4=NCCC4)c3)cs2)c1	?	–	–	–	–	–
Cc1cc(NC(=S)N(Cc2ccc(Cl)cc2)Cc2ccc(C(=O)O)cc2)ccc1Cl	?	–	–	?	30µM	–
Cc1ccc(CN(C(=O)c2ccc(Cl)c([N+](=O)[O-])c2)C2CCS(=O)(=O)C2)o1 (configuration not stated)	–	–	–	–	24µM	?
CN1CCN(C(=O)c2cn(C)c3ccc(S(=O)(=O)N(C)C4CCCCC4)cc3c2=O)CC1	56µM	–	–	–	–	–
COc1ccc(N/C=C(/C(C)=O)c2ccccc2)cc1	?	–	–	–	–	–
CCOc1ccc(Nc2ncnc3c2cnn3Cc2ccccc2)cc1	–	·	–	?	–	–
O=C(NCc1ccccn1)C1Nc2ccc(C(F)(F)F)cc2C2C=CCC12 (configuration not stated)	·	?	–	·	–	?
Cc1c(C#N)c(O)n(CCO)c(=O)c1N=Nc1ccc(S(N)(=O)=O)cc1	–	–	–	79µM	–	–
CCc1nnc(NC(=O)CSc2nccn2Cc2ccc(F)cc2)s1	–	·	–	–	·	–
Cc1ccc(OC(C)C(=O)N/N=C/c2ccccn2)cc1 (configuration not stated)	1.4µM	–	–	71µM	–	–
O=C(CN1CCN(c2ccc(C(F)(F)F)cn2)CC1)NCc1ccc2c(c1)OCO2	–	–	–	–	–	–
O=C(CC(c1ccccc1)c1ccco1)Nc1nccs1 (configuration not stated)	50µM	–	–	?	–	–
Cc1cccc(NC(=O)Cn2c(O)c(N=NC(=O)c3ccccc3O)c3ccccc32)c1	–	–	–	79µM	?	?
Cc1cccc(NC(=O)CSc2nc3c(c(=O)[nH]2)CN(Cc2ccc4c(c2)OCO4)CC3)c1C	–	·	–	–	·	–
CCCCNc1ccc2c(c1)C1CC2CCN1C(=O)OCc1ccccc1 (configuration not stated)	·	–	–	·	–	25µM
O=C(c1ccco1)N1CC2(CC(c3ccc(Cl)cc3)=NO2)CN1Cc1ccc(Br)cc1 (configuration not stated)	·	–	·	·	–	·
COC(=O)CCC(=O)Oc1ccc(OC(=O)CCC(=O)OC)cc1	50.1µM	·	·	–	·	·
Cc1ccc(Cn2c(C(=O)NCc3ccccc3Cl)cc3sccc32)cc1	?	·	–	–	·	–
CCN1N=C(C)C=C(c2ccccc2)n2c1nc1ccccc12	79µM	–	–	–	–	–
